The text below walks through data of PubChem BioAssay.

Assay [1] can be described thus: growth inhibition of DIPG glioma cells, dose response, cell-based, SU-DIPG-XVII, MIPE5.0, CellTiter-Glo, qHTS (AID 1347060).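 On AC50: cells exposed to compound for 48 hours before viability readout.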 The note with it: SU-DIPG-XVII viability, CellTiter-Glo ATP luminescence.
Assay [2] can be described thus: viability loss in pontine glioma line – cell-based, SU-DIPG-XXV, MIPE5.0, CellTiter-Glo, qHTS, dose response (AID 1347065).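 Further: cells exposed to compound for 48 hours before ATP readout.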 The following applies: CellTiter-Glo ATP luminescence. In general terms: ATP-based viability assays read luminescence as a measure of living cells.
Assay [3] in a line: JHH-DIPG-1 glioma cell viability, MIPE5.0 library, CellTiter-Glo luminescence, qHTS (AID 1347067).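 Further: cells exposed to compound for 48 hours before readout.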 The following applies: JHH-DIPG-1 glioma viability, CellTiter-Glo ATP luminescence.
Assay [4] can be described thus: SU-DIPG-XXV glioma cell viability, MIPE5.0 library, qHTS (AID 1347068; cut-off not given, nearly all actives have IC50 up to about 30 µM;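 on IC50: cells exposed to compound for 48 hours before viability readout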). (In general: Quantitative high-throughput screening tests each substance at several concentrations.)
The nature of assay [5]: sensitizers of A549 cells to miR-34 induction, primary screen, imaging, A549 dox-inducible miR-34, nuclei and caspase counts (AID 1347080;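 active means compounds whose cell count with miR-34 switched on is under 0.7 times the count with it off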). The note with it: A549 miR-34 inducible, Hoechst nuclei count, 48 h.
Assay [6] in a line: survival rescue of mitochondrial mutant cells in low glucose, primary screen, MELAS cybrids, Rieske KO mouse fibroblasts, CellTiter-Glo (AID 1508586;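 active means mean z-score across replicates of 1.96 or higher in either the MELAS or the Rieske mutant cell line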;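 further: z relative to plate mean and SD of compound and empty wells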).
Assay [7] can be described thus: ovarian cancer cell viability with rucaparib, profiling panel, oncology-focused library, rucaparib conditional (AID 1508598;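 active means normalized viability below 100% at a tested concentration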). The note with it: patient-derived ovarian cancer cells, CellTiter-Glo viability, 144 h, stronger effect = lower value.
The nature of assay [8]: SU-DIPG-VI glioma cell viability, MIPE4.0 library, CellTiter-Glo luminescence, qHTS (AID 1347066; cut-off not given, nearly all actives have AC50 up to about 30 µM;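 further: cells exposed to compound for 48 hours before readout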). The following applies: CellTiter-Glo ATP luminescence.

Inconclusive results are not listed. Active and inactive are the calls of the source. Unless noted, cut-off not given; nearly all actives show AC50 up to about 26 µM.

On to `COCCNCc1ccc(-c2cc3nccc(Oc4ccc(NC(=S)NC(=O)Cc5ccc(F)cc5)cc4F)c3s2)nc1`, for which the values for the AC50 in assay [1], in assay [2] and in assay [3] were 7.42 µM (active), 4.17 µM (active) and 7.42 µM (active), respectively. Moreover, the IC50 (as a rule, the concentration needed to halve the response being measured) in assay [4] was 9.34 µM (active).
Consider `O=C(NCC(=O)N1CC[C@H](NC2CCC(O)(c3ccc(-c4ncccn4)cn3)CC2)C1)c1cccc(C(F)(F)F)c1` (some centres undefined), for which the molecule was classed as inactive in assay [1], in assay [2], in assay [3] and in assay [4].
For the molecule `Cc1cc(N2CCOCC2)ccc1Nc1nc(NC2CCCCC2)c2[nH]cnc2n1`, the concentration at half-maximal activity (AC50) (as a rule, the concentration giving half of the maximal activity seen) in assay [1] is 2.35 µM (active); in assay [2], 7.42 µM (active); in assay [3], 14.8 µM (active). Moreover, in assay [4], the IC50 is 20.9 µM (active). Moreover, the fold change in assay [5] (stronger effect = lower value, cell number ratio, induced over uninduced) was 0.907 (inactive); in assay [5] (measured here: relative caspase fold change +Dox/-Dox) it was 0.505. The cell count amounted to 3720 in assay [5] (measured here: total cells with miR-34 induction, stronger effect = lower value) and 4100 in assay [5] (measured here: total cells without miR-34 induction). Also, the z-score in assay [6] (MELAS cybrid survival, CellTiter-Glo 48 h, stronger effect = higher value) was -0.538 (inactive); in assay [6] (Rieske KO mouse fibroblast survival, CellTiter-Glo 72 h), -2.79.
Regarding `CC[C@@H](Oc1cccc(CN(CCCOc2ccc(OC)cc2)c2nc3ccccc3o2)c1)C(=O)O`, the result in assay [1], in assay [2], in assay [3] and in assay [4] was inactive.
For `COc1ccc(C(=O)N2CCN(C(=O)/C=C/c3ccc(Br)cc3)CC2)cc1`, the molecule was called inactive in assay [1], in assay [2], in assay [3] and in assay [4].
On to `Cn1cc(-c2ccc(F)c(C(F)(F)F)c2)nc1C1CCN(c2ncnc3[nH]ncc23)CC1`, for which the outcome in assay [1], in assay [2] and in assay [4] was inactive.
Take `[O-][n+]1cccc(-c2nc3c(Cl)cccc3cc2[C@@H](Nc2ncnc3cccnc23)C(F)(F)F)c1`: the outcome in assay [1] and in assay [3] was inactive.
For `CC(C)Oc1ccc(C(=O)N[C@H](CNC(=O)CN(C)C)Cc2ccc(-c3cn4cccc([C@H](C)O)c4n3)cc2)cc1Cl`, the concentration at half-maximal activity (AC50) is 0.0525 µM (active) in assay [1] and 0.0295 µM (active) in assay [2]. Also, in assay [3], the molecule was classed as inactive. In addition, the viability (in general, a read-out of living cells in per cent, often relative to untreated cells) in assay [7] (at 0.000305 µM, OCI-C5x cells, with rucaparib 10 µM, 100% = cells with rucaparib alone) is 116% (inactive); in assay [7] (at 0.000305 µM, OCI-C5x cells, without rucaparib) it was 118% (inactive); in assay [7] (at 0.000305 µM, OCI-P5x cells, with rucaparib 20 µM, 100% = cells with rucaparib alone) it was 118% (inactive); in assay [7] (at 0.000305 µM, OCI-P5x cells, without rucaparib), 103% (inactive); in assay [7] (at 0.00122 µM, OCI-C5x cells, with rucaparib 10 µM, 100% = cells with rucaparib alone) it was 112% (inactive); in assay [7] (at 0.00122 µM, OCI-C5x cells, without rucaparib) it was 123% (inactive). Also, the viability in assay [7] (at 0.00122 µM, OCI-P5x cells, with rucaparib 20 µM, 100% = cells with rucaparib alone) was 107% (inactive); in assay [7] (at 0.00122 µM, OCI-P5x cells, without rucaparib) it was 107% (inactive); in assay [7] (at 0.00488 µM, OCI-C5x cells, with rucaparib 10 µM, 100% = cells with rucaparib alone), 117% (inactive); in assay [7] (at 0.00488 µM, OCI-C5x cells, without rucaparib), 115% (inactive); in assay [7] (at 0.00488 µM, OCI-P5x cells, with rucaparib 20 µM, 100% = cells with rucaparib alone) it was 107% (inactive); in assay [7] (at 0.00488 µM, OCI-P5x cells, without rucaparib) it was 101% (inactive). For the same molecule, the viability in assay [7] (at 0.0195 µM, OCI-C5x cells, with rucaparib 10 µM, 100% = cells with rucaparib alone) is 69.6% (active); in assay [7] (at 0.0195 µM, OCI-C5x cells, without rucaparib), 73.7% (active); in assay [7] (at 0.0195 µM, OCI-P5x cells, with rucaparib 20 µM, 100% = cells with rucaparib alone), 76.4% (active); in assay [7] (at 0.0195 µM, OCI-P5x cells, without rucaparib), 38.4% (active); in assay [7] (at 0.0781 µM, OCI-C5x cells, with rucaparib 10 µM, 100% = cells with rucaparib alone), 57.4% (active); in assay [7] (at 0.0781 µM, OCI-C5x cells, without rucaparib), 72.4% (active). Also, the viability in assay [7] (at 0.0781 µM, OCI-P5x cells, with rucaparib 20 µM, 100% = cells with rucaparib alone) was 66.4% (active); in assay [7] (at 0.0781 µM, OCI-P5x cells, without rucaparib), 30.8% (active); in assay [7] (at 0.313 µM, OCI-C5x cells, with rucaparib 10 µM, 100% = cells with rucaparib alone), 57.8% (active); in assay [7] (at 0.313 µM, OCI-C5x cells, without rucaparib), 65% (active); in assay [7] (at 0.313 µM, OCI-P5x cells, with rucaparib 20 µM, 100% = cells with rucaparib alone), 62.3% (active); in assay [7] (at 0.313 µM, OCI-P5x cells, without rucaparib) it was 28.3% (active). Also, the viability in assay [7] (at 1.25 µM, OCI-C5x cells, with rucaparib 10 µM, 100% = cells with rucaparib alone) is 61.8% (active); in assay [7] (at 1.25 µM, OCI-C5x cells, without rucaparib), 72.8% (active); in assay [7] (at 1.25 µM, OCI-P5x cells, with rucaparib 20 µM, 100% = cells with rucaparib alone), 62.6% (active); in assay [7] (at 1.25 µM, OCI-P5x cells, without rucaparib) it was 26.8% (active); in assay [7] (at 5 µM, OCI-C5x cells, with rucaparib 10 µM, 100% = cells with rucaparib alone) it was 79.5% (active); in assay [7] (at 5 µM, OCI-C5x cells, without rucaparib), 89.6% (active). The viability is 63.4% (active) in assay [7] (at 5 µM, OCI-P5x cells, with rucaparib 20 µM, 100% = cells with rucaparib alone) and 25.3% (active) in assay [7] (at 5 µM, OCI-P5x cells, without rucaparib).
On to `C/C(=C\c1csc(C)n1)[C@@H]1C[C@@H]2O[C@]2(C)CCC[C@H](C)[C@H](O)[C@@H](C)C(=O)C(C)(C)[C@@H](O)CC(=O)N1`, for which the results for the AC50 in assay [1] and in assay [2] were 0.0148 µM (active) and 0.0118 µM (active), respectively. Moreover, the IC50 in assay [4] is 3.32 µM (active).
Regarding `COC(=O)[C@H]1[C@@H](O)[C@@]2(O)c3c(OC)cc(O[C@@H]4O[C@@H]([C@@H](O)CO)CO[C@H]4OC)cc3O[C@@]2(c2ccc(OC)cc2)[C@@H]1c1ccccc1`, the concentration at half-maximal activity (AC50) was 8.33 µM (active) in assay [1] and 5.25 µM (active) in assay [2]. Further, in assay [4], the outcome was inactive.
For the molecule `C=CC(=O)N[C@H]1CN(c2nc(Nc3cn(C)nc3OC)c3ncn(C)c3n2)C[C@@H]1F`, the AC50 is 18.6 µM (active) in assay [1] and 20.9 µM (active) in assay [2]. For the same molecule, the IC50 in assay [4] is 16.6 µM (active).
As for `NC(=O)[C@@H](CCC(F)(F)F)N(Cc1ccc(-c2ncon2)cc1F)S(=O)(=O)c1ccc(Cl)cc1`, the molecule was called inactive in assay [1], in assay [8] and in assay [3].
Turning to `C=CC(=O)N1CC(N2CCN(C(=O)CNc3cc(C4(C)CC4)c(Cl)cc3O)CC2)C1`, the outcome in assay [1], in assay [2] and in assay [4] was inactive.
`Nc1nc(OC(c2ccc(-c3cccc(F)c3)cc2)C(F)(F)F)cc(-c2ccc(C[C@H](N)C(=O)O)cc2)n1` (some centres undefined): the molecule was classed as inactive in assay [1], in assay [2] and in assay [4].
